We go through 15 compounds from PubChem BioAssay (EPA / NIEHS).

SMILES strings stand for the structures. Values joined by “and” are separate entries in the source; they are usually repeats but may differ in a detail not shown here. Equal entries are not always repeated. Records with an inconclusive call do not appear. The source holds several records for some structures; these can differ, active in one and inactive in another. Active and inactive are the calls of the source. How the source made its calls, unless noted: active means hit-call score of the fitted dose curve at least 0.9, where 1 is the maximum; inactive means score below 0.9.

Assay [1] can be described thus: ACEA_ER_80hr: ACEA Biosciences xCELLigence Real-Time Cell Analysis on Estrogen Receptor Agonism for Proliferation (AID 2282667; active means hit-call score of the fitted dose curve at least 0.9, where 1 is the maximum). The following applies: T47D proliferation, impedance (xCELLigence), 80 h. The essentials: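 Cell-growth kinetics were measured by impedance in T47D cells treated continuously with compound (top 100 uM final, 1:4 steps, 8 points). Activity at 80 h was scored as signal gain over the DMSO baseline.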

The nature of assay [2]: ATG_CRE_CIS: Attagene CIS-FACTORIAL HepG2 Assay for human cAMP Responsive Element (CRE) binding protein 3 (AID 2282926). The following applies: HepG2 CRE cis-reporter, Attagene multiplexed mRNA; actives raise or lower the signal. The method in brief:
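We dosed HepG2 cells bearing multiple cis-promoter reporter units for 24 h and measured reporter mRNA by RT-PCR with capillary electrophoresis detection. Bidirectional concentration-response fitting used DMSO as negative control.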

Assay [3] deals with CCAAT/enhancer-binding protein beta (Homo sapiens) (UniProt P17676). The assay is described as follows: ATG_C_EBP_CIS: Attagene CIS-FACTORIAL HepG2 Assay for human CCAAT/Enhancer Binding Protein (C/EBP) beta (AID 2282927). The following applies: HepG2 Attagene cis-factorial transcription factor reporter; actives raise or lower the signal. The method in brief:
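Chemical-treated HepG2 cells (24 h) bearing cis-regulated reporter constructs were processed for total RNA, then reverse transcription, PCR amplification, fluorescent primer extension and fragment analysis; gain- and loss-of-signal were fitted against DMSO.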

Assay [4] is described as follows: ATG_CMV_CIS: Attagene CIS-FACTORIAL HepG2 Assay for human CMV (Internal Marker) (AID 2282928).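 Further: endpoint acts as a background internal control marker rather than a target.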 The following applies: HepG2 CMV promoter reporter, transcription factor profiling; actives raise or lower the signal. The essentials: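 CMV internal-marker background readout in transiently transfected HepG2 cells bearing cis-regulated reporter units. Reporter mRNA is measured 24 h after dosing by RT-PCR and capillary electrophoresis, with bidirectional fitting against DMSO.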

Assay [5] can be described thus: ATG_DR4_LXR_CIS: Attagene CIS-FACTORIAL HepG2 Assay for human Liver X Receptor (LXR), DR4 submotif (AID 2282929). The following applies: HepG2 Attagene DR4 cis-reporter, mRNA transcription; actives raise or lower the signal. The method in brief:
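Transiently transfected HepG2 liver cells; cis-regulated reporters; 24 h dosing. RT-PCR plus CE read-out of reporter mRNA. DMSO baseline, bidirectional curve fitting.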

In assay [6] the target is Aryl hydrocarbon receptor (Homo sapiens) (UniProt P35869). The assay is described as follows: ATG_Ahr_CIS: Attagene CIS-FACTORIAL HepG2 Assay for human Aryl Hydrocarbon Receptor (Ahr) (AID 2282930). The following applies: HepG2 AhR cis-factorial reporter transcription; actives raise or lower the signal. The method in brief:
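Following 24 h of chemical dosing, transfected HepG2 liver cells with cis-driven reporter units were lysed for RNA; reporter mRNA was quantified via RT-PCR and capillary electrophoresis, and responses fitted bidirectionally from DMSO.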

The nature of assay [7]: ATG_AP_1_CIS: Attagene CIS-FACTORIAL HepG2 Assay for human Activator Protein 1 (AP-1) (AID 2282931). The following applies: HepG2 Attagene cis-factorial AP-1 reporter mRNA; actives raise or lower the signal. The method in brief: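 We transfected HepG2 cells transiently with a set of cis-regulated reporter transcription units, dosed them for 24 h, and quantified reporter mRNA via RT-PCR and capillary electrophoresis, scoring gain or loss of signal relative to DMSO.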

Assay [8] can be described thus: ATG_AP_2_CIS: Attagene CIS-FACTORIAL HepG2 Assay for human Activator Protein 2 (AP-2) (AID 2282932). The following applies: HepG2 AP-2 cis-reporter, Attagene transcription factor profiling; actives raise or lower the signal. The essentials:
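Bidirectional curve fitting against DMSO was applied to reporter mRNA signals from HepG2 cells 24 h after dosing. Cis-promoter reporter units, transiently transfected, were read by RT-PCR plus capillary electrophoresis.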

Assay [9] is described as follows: ATG_BRE_CIS: Attagene CIS-FACTORIAL HepG2 Assay for human Bone Morphogenetic Protein (BMP) Response Element (BRE) (AID 2282933). The following applies: HepG2 BMP response element reporter, Attagene transcription factor profiling; actives raise or lower the signal. The essentials:
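After a 24 h chemical treatment, transiently transfected HepG2 cells were lysed for RNA; reporter transcripts were quantified by fluorescent RT-PCR and capillary electrophoresis, normalised to DMSO.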

Assay [10] has as its target Retinoic acid receptor alpha (Homo sapiens) (UniProt P10276). Kind of assay: ATG_DR5_RAR_CIS: Attagene CIS-FACTORIAL HepG2 Assay for human Retinoic Acid Receptor Alpha (RARE), DR5 submotif (AID 2282934). The following applies: HepG2 Attagene cis-factorial RARE DR5 reporter, mRNA; actives raise or lower the signal. The method in brief:
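Transfected HepG2 reporter cells are exposed to chemicals for 24 h. Then RNA is extracted and the DR5 element reporter transcript is measured by RT-PCR and capillary electrophoresis, with bidirectional curve fitting relative to DMSO.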

CCAAT/enhancer-binding protein beta (Homo sapiens), sequence (P17676 whole entry, looked up, the tested form may be a part): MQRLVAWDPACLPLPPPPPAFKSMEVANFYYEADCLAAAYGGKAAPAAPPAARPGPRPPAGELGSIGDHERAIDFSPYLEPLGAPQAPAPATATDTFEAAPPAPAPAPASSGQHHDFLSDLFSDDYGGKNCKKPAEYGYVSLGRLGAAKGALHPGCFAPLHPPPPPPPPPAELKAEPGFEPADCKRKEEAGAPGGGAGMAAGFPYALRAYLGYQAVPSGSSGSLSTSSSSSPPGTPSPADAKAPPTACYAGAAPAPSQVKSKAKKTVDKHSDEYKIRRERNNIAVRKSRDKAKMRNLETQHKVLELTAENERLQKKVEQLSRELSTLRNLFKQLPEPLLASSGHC
Retinoic acid receptor alpha (Homo sapiens), sequence (P10276 whole entry, looked up): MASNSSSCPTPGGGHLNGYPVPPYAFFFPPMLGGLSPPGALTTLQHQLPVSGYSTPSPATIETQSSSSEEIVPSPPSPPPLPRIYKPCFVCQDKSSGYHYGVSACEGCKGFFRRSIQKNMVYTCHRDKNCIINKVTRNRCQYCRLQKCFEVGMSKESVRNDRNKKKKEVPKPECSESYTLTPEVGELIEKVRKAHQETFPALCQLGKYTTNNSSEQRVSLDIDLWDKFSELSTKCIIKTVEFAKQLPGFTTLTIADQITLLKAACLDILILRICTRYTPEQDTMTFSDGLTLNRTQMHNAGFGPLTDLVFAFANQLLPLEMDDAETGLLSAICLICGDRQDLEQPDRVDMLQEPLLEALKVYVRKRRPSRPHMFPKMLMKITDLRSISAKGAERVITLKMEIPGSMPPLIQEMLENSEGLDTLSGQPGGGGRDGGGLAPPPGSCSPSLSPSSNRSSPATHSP
Aryl hydrocarbon receptor (Homo sapiens), sequence (P35869 whole entry, looked up): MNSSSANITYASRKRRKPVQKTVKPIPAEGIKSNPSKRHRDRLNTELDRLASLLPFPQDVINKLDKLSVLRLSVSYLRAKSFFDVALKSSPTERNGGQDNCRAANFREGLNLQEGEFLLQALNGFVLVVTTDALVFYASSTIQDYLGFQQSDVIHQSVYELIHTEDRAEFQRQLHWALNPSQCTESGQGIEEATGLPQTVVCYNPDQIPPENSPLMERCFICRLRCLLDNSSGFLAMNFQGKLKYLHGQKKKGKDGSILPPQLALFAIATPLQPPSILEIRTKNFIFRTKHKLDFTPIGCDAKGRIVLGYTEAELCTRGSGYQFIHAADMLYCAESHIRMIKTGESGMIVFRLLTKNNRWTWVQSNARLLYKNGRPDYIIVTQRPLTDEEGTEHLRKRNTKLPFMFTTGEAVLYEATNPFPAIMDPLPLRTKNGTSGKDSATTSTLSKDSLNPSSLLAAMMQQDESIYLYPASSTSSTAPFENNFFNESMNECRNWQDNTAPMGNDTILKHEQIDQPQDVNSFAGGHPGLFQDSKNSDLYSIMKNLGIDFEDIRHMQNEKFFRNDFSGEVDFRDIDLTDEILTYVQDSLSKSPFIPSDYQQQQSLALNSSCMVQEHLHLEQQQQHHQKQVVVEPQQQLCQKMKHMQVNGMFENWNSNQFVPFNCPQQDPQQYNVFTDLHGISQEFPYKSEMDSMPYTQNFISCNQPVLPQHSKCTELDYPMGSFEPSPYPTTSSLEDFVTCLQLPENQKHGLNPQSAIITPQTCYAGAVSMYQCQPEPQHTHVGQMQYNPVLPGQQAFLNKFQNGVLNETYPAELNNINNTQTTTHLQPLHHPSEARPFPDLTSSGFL

With `O=S(=O)(O)C(F)(F)C(F)(F)C(F)(F)C(F)(F)C(F)(F)C(F)(F)C(F)(F)F`, the compound was called inactive in assay [1], in assay [2], in assay [4], in assay [5], in assay [6] and in assay [7]. For the same compound, the compound was classed as inactive in assay [8], in assay [9] and in assay [10]. Moreover, the AC50 was 70.3 µM (active) and 50 µM (active) in [3]; 29.7 µM (active) in assay [5]; 100 µM (active) in assay [7]; 100 µM (active) in assay [9].

Consider `COC(=O)CCC(F)(F)C(F)(F)C(F)(F)C(F)(F)F`, for which the compound was classed as inactive in assay [1], in assay [2], in assay [3], in [4], in assay [5] and in assay [6]. For the same compound, the compound was classed as inactive in [7], in assay [8], in assay [9] and in assay [10].

As for `O=C(O)C(F)(F)C(F)(F)C(F)F`, the outcome in assay [1], in assay [2], in assay [3], in assay [4], in assay [5] and in [6] was inactive. Also, the outcome in [7], in assay [8], in assay [9] and in assay [10] was inactive.

`FC(F)(F)C(F)(F)C(F)(F)C(F)(F)CCI`: the call in assay [1], in [2], in assay [3], in assay [4], in assay [5] and in [6] was inactive. Moreover, the call in [7], in assay [8], in assay [9] and in assay [10] was inactive. Also, in assay [6], the AC50 is 43.5 µM (active).

Take `C=C(C)C(=O)OCC(F)(F)C(F)(F)C(F)(F)F`: the compound was classed as inactive in assay [1], in assay [2], in assay [3], in assay [4], in assay [5] and in assay [6]. The result in assay [7], in assay [8], in [9] and in assay [10] was inactive.

Turning to `[Co]`, the result in assay [1], in [2], in assay [3], in assay [4], in [5] and in assay [6] was inactive. Moreover, the outcome in assay [7], in [8], in assay [9] and in assay [10] was inactive.

In the case of `O=C(O)C(F)(F)C(F)(F)C(F)(F)C(F)(F)C(F)(F)C(F)(F)C(F)(F)C(F)(F)C(F)(F)C(F)(F)C(F)(F)C(F)(F)C(F)(F)F`, the outcome in assay [1], in assay [2], in assay [3], in [4], in assay [5] and in assay [6] was inactive. In addition, the call in assay [9] and in assay [10] was inactive. In assay [7], the AC50 was 42.8 µM (active).

For `O=S(=O)(OCCOC(F)(F)F)C(F)(F)F`, the outcome in [1], in [2], in assay [3], in assay [4], in [5] and in [6] was inactive. In addition, the result in [7], in assay [8], in assay [9] and in [10] was inactive. In addition, in [6], the AC50 was 101 µM (active).

Take `CC(C)OC(=O)c1ccccc1C(=O)OC(C)C`: the compound was called inactive in assay [1], in [2], in assay [3], in [4], in [5] and in assay [6]. The call in [7], in [8], in [9] and in [10] was inactive.

Consider `Nc1ccc(S(=O)(=O)Nc2nccs2)cc1`, for which the compound was classed as inactive in assay [1], in [2], in assay [3], in assay [4], in assay [5] and in [6]. In addition, the result in assay [7], in assay [8], in assay [9] and in assay [10] was inactive.

As for `Nc1ccc(Oc2cccc(Oc3ccc(N)cc3)c2)cc1`, the outcome in [1], in assay [3], in assay [6], in [7], in assay [8] and in assay [9] was inactive. For the same compound, in assay [10], the outcome was inactive. Also, the AC50 in assay [2] was 145 µM (active); in [4] it was 45.1 µM (active); in [5], 25.4 µM (active).

On to `FC(F)(F)C(F)(F)C(F)(F)C(F)(F)C(F)(F)C(F)(F)C(F)(F)I`, for which the outcome in assay [1], in assay [2], in assay [3], in [4], in assay [5] and in [6] was inactive. Moreover, the result in assay [7], in assay [8], in assay [9] and in assay [10] was inactive.

For `Nc1cc(Cl)c(N)c(Cl)c1`, the half-maximal activity concentration (AC50) in assay [1] was 13.5 µM (active); in assay [6], 6.21 µM (active). For the same compound, the compound was called inactive in assay [2], in assay [3], in [4], in [5], in assay [7] and in assay [9]. In addition, the result in assay [10] was inactive.

As for `CC(C)(C)c1ccc(OC2CCCCC2O)cc1` (stereo not drawn), the outcome in assay [1], in assay [2], in assay [3], in assay [5], in assay [6] and in assay [8] was inactive. Besides, in [10], the call was inactive. In addition, the half-maximal activity concentration (AC50) in assay [4] was 48.8 µM (active); in [7], 24.5 µM (active); in assay [9], 42.4 µM (active).

For the compound `CC(=O)Nc1ccc(N=Nc2cc(C)ccc2O)cc1`, the compound was classed as inactive in [1], in assay [2], in [3], in assay [4], in assay [5] and in assay [7]. The call in [8], in assay [9] and in assay [10] was inactive. The AC50 in [6] is 17.7 µM (active).

Broadly, the AC50 is the concentration giving half of the maximal activity seen.
